Data as given in PubChem BioAssay (EPA / NIEHS).
Records with an inconclusive call do not appear. Calls of active or inactive are those of the source. How the source made its calls: active means hit-call score of the fitted dose curve at least 0.9, where 1 is the maximum; inconclusive means response in the unintended direction; inactive means score below 0.9.

Assays:
[1] = TOX21_p53_BLA_p2_viability: Viability Assessment in the Tox21 HCT-116 p53 Agonism Beta-lactamase Assay, Phase 2 (AID 2283591);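 further: compound exposure lasted 16 h at 37 °C; actives lower the ATP signal meaning cytotoxicity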
Procedure, shortened: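 Cytotoxicity readout: CellTiter-Glo ATP luminescence, 30 min at room temperature, after the beta-lactamase read. Cells were HCT116 exposed 16 h at 37C to compounds pin-transferred at 217-fold dilution from DMSO stocks.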

[2] = target: Cellular tumor antigen p53 (Homo sapiens) (UniProt P04637); test: TOX21_p53_BLA_p2_ratio: Tox21 HCT-116 p53 Agonism Beta-lactamase Assay, Ratio, Phase 2 (AID 2283592)
Procedure, shortened: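 Gain-of-signal p53 agonism was scored from the beta-lactamase FRET ratio (460/530 nm, 405 nm excitation) in HCT116 cells treated 16 h at 37C, 5% CO2, with DMSO serving as negative control and baseline.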

[3] = target: Cellular tumor antigen p53 (Homo sapiens) (UniProt P04637); test: TOX21_p53_BLA_p3_ratio: Tox21 HCT-116 p53 Agonism Beta-lactamase Assay, Ratio, Phase 3 (AID 2283596)
Procedure, shortened: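 HCT116 p53-bla cells (4000/well) given compound in DMSO (217-fold dilution) after 5 h, incubated 16 h at 37C. CCF4-AM substrate 2 h at room temperature; 460/530 nm emission ratio, gain fitted against DMSO.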

[4] = TOX21_p53_BLA_p4_viability: Viability Assessment in the Tox21 HCT-116 p53 Agonism Beta-lactamase Assay, Phase 4 (AID 2283597);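 further: hits lower the luminescence signal meaning cytotoxicity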
Procedure, shortened: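 Following a 16 h exposure at 37C, the treated HCT116 wells were first read for the FRET ratio. They were then lysed with CellTiter-Glo, and ATP luminescence was recorded after 30 min at room temperature.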

[5] = target: Cellular tumor antigen p53 (Homo sapiens) (UniProt P04637); test: TOX21_p53_BLA_p5_ratio: Tox21 HCT-116 p53 Agonism Beta-lactamase Assay, Ratio, Phase 5 (AID 2283599)
Procedure, shortened: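 Beta-lactamase reporter ratio (blue 460 nm over green 530 nm, 405 nm excitation) after 2 h CCF4-AM loading, in HCT-116 cells exposed 16 h at 37 C to compounds pinned at 217-fold dilution. Increases relative to DMSO baseline scored.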

[6] = TOX21_p53_BLA_p5_viability: Viability Assessment in the Tox21 HCT-116 p53 Agonism Beta-lactamase Assay, Phase 5 (AID 2283600)
Procedure, shortened: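 After the 460/530 nm beta-lactamase measurement, the wells received an ATP-detection luciferase reagent; signal was read 30 min later at RT. Compound treatment lasted 16 h on cells pre-incubated 5 h post-seeding.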

[7] = target: Cellular tumor antigen p53 (Homo sapiens) (UniProt P04637); test: TOX21_p53_BLA_p4_ratio: Tox21 HCT-116 p53 Agonism Beta-lactamase Assay, Ratio, Phase 4 (AID 2283601)
Procedure, shortened: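 Signal is the blue/green (460nm/530nm) ratio of cleaved versus uncleaved CCF4-AM substrate, read after 2 h substrate loading. Cells were HCT116 carrying the p53-responsive beta-lactamase reporter, dosed 16 h at 37C, 5% CO2; CellTiter-Glo measured in parallel.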

Measured: AC50

Chain of Cellular tumor antigen p53 (Homo sapiens) (P04637 whole entry, looked up): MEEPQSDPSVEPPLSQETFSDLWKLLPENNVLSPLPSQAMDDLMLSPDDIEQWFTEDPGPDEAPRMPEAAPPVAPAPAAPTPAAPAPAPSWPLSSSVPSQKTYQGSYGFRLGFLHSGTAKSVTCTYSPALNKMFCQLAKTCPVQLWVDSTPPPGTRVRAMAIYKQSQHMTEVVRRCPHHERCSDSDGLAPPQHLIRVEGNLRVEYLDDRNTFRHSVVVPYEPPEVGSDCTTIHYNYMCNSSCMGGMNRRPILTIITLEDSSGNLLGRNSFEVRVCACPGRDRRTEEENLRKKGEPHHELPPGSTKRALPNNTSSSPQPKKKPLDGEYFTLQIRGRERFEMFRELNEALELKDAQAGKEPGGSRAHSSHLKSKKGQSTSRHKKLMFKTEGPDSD

Cc1ccc([N+](=O)[O-])cc1Cl
inactive: all assays above

CC(=O)O[C@H]1C[C@@]2(C)[C@@H](C[C@@H](O)[C@H]3[C@@]4(C)CC[C@@H](O)[C@@H](C)[C@@H]4CC[C@@]32C)/C1=C(\CCC=C(C)C)C(=O)O
not listed: [7]
inactive: all other assays above

Clc1nnc(Cl)c2ccccc12
not listed: [7]
inactive: all other assays above

COc1cc(C(=O)NS(=O)(=O)c2ccccc2C)ccc1Cc1cn(C)c2ccc(NC(=O)OC3CCCC3)cc12
active: [1] 14.2 µM | [2] 7.01 µM | [3] 8.2 µM | [4] 8.18 µM | [5] 12.9 µM | [6] 10.1 µM | [7] 9.98 µM

CCC(=O)O[C@H]1CC[C@H]2[C@@H]3CCc4cc(O)ccc4[C@H]3CC[C@]12C
active: [4] 37.2 µM
not listed: [7]
inactive: all other assays above

O=[N+]([O-])c1ccc2ncccc2c1
inactive: all assays above

CN(C)CC/C=C1\c2ccccc2Sc2ccc(Cl)cc21
active: [2] 33.1 µM | [4] 35.7 µM | [7] 21.9 µM
inactive: all other assays above

NS(=O)(=O)c1cc2c(cc1Cl)NC(C1CC3C=CC1C3)NS2(=O)=O (stereo unspecified)
inactive: all assays above

O=C(Nc1ccc(C(=O)O)c(O)c1)c1ccccc1
inactive: all assays above

CC(=O)N/N=C/c1ccc([N+](=O)[O-])o1
active: [2] 42.3 µM | [4] 40.9 µM | [5] 34.9 µM | [7] 41.3 µM
inactive: [1] | [3] | [6]

O=C1O[C@H](CO)[C@@H](O)[C@H](O)[C@H]1O
inactive: all assays above

CC1=CC(=O)CC(C)(C)C1=O
inactive: all assays above

O=C(Nc1ccc([N+](=O)[O-])cc1)Nc1ccc([N+](=O)[O-])cc1
inactive: all assays above

CC(C)NCC(O)COc1ccc(COCCOC(C)C)cc1 (stereo unspecified)
inactive: all assays above

Nc1ccc(Oc2ccc(Cl)cc2)cc1
inactive: all assays above

COc1ccc(OC)c(C(O)CNC(=O)CN)c1 (stereo unspecified)
inactive: all assays above

C=CC1=C(C)C2=CC3=NC(=C(CC(=O)[O-])C4=NC(=C(C)C4=C([O-])[O-])C=c4[n-]c(c(C)c4CC)=CC1=N2)[C@@H](CCC(=O)[O-])[C@@H]3C.[Cu+2].[Na+].[Na+].[Na+]
inactive: all assays above
